This note sets out measurements from PubChem BioAssay (NCI).

This is part of a sample that, as a whole, favours compounds with a hit. Of some 83,000 tested, about 20% had one in any assay.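 Step 1: grow cells in 96-well plates. Step 2: add test compound at a single concentration. Step 3: incubate 48 h. Step 4: record percent growth.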 Values without a mark were called inactive. The source made the active and inactive calls. The calls were made as follows: active = growth percent below 10; inactive = the rest.

Common to all, as to test: NCI-60 one-dose screen, 48 h (100 = growth as untreated, 0 = no growth, -100 = all killed)
Conditions in all cases: 10 µM unless noted

The test system of test [1] is HCT-15 colon.
In test [2] the test system is HT29 colon.
Test [3] deals with SNB-75 CNS.
For test [4], the system named is SNB-19 CNS.
Test [5] relates to U251 CNS.
In test [6] the test system is PC-3 prostate.
Test [7] relates to SK-MEL-5 melanoma.
The test system of test [8] is UACC-62 melanoma.
In test [9] the test system is LOX IMVI melanoma.
In test [10] the test system is SK-MEL-28 melanoma.
For test [11], the system named is SK-MEL-2 melanoma.
The test system of test [12] is EKVX NSCLC.
Test [13] concerns SN12C renal.
Test [14] has as its system TK-10 renal.
Test [15] concerns ACHN renal.
Test [16] deals with CAKI-1 renal.
The test system of test [17] is A498 renal.
The subject of test [18] is CCRF-CEM leukemia.
Test [19] concerns MOLT-4 leukemia.
The test system of test [20] is UO-31 renal.

For `O=C(Nc1ncc(Cc2cc(Cl)ccc2Cl)s1)c1cccs1`, the growth in [1] was 23.5%; in [2] it was 24.3%; in [3], 72.5%; in [4], 72.9%; in test [5] it was 51.8%; in [6], 53.4%. Moreover, the growth is 42.9% in [7]; 36.7% in [8]; 43.3% in test [9]; 63.7% in test [10]; 50.5% in test [11]; 64% in test [12]. The growth was 65.4% in test [13]; 68.4% in test [14]; 60.8% in [15]; 42.4% in test [16]; 65.3% in test [17]; 49.6% in test [18]. The growth in [19] was 63.2%.
With `O=C1Nc2cc(-c3ccc(NC(=O)C4CC4)cc3)ccc2/C1=C/c1ccc[nH]1`, the growth is 94.7% in test [1]; 101% in [2]; 94.5% in test [3]; 94.7% in test [4]; 84% in test [5]; 104% in test [6]. Further, the growth is 98.6% in [7]; 110% in test [8]; 95.1% in test [9]; 119% in test [10]; 109% in test [11]; 47.6% in test [12]. The growth in [13] was 97.8%; in test [14], 115%; in test [15], 106%; in test [16], 102%; in [18] it was 98.7%; in [19], 94.7%.
Consider `Fc1ccc2c(-c3cncn3CCc3ccccc3)c[nH]c2c1`, for which the growth in [1] was 95.7%; in [2], 85.4%; in [3], 47.7%; in [4] it was 85.1%; in test [5], 91.9%; in [6], 86.8%. The growth in test [7] is 90.2%; in test [8], 73.3%; in test [9] it was 94.8%; in [10] it was 98.8%; in test [11], 94.1%; in test [13], 77%. For the same compound, the growth was 68.1% in test [20]; 135% in test [14]; 96.7% in test [15]; 75.2% in test [16]; 64.1% in test [17]; 79.4% in [18]. In addition, the growth in test [19] is 91.2%.
Turning to `COc1ccc(CCn2cncc2-c2c[nH]c3ccccc23)cc1`, the growth in test [1] was 93.1%; in test [2], 82.9%; in test [3], 44.4%; in test [4], 91.4%; in test [5], 95.7%; in test [6], 80.7%. Also, the growth in [7] is 88.2%; in test [8], 81.6%; in test [9], 88.3%; in test [10] it was 101%; in [11], 88.6%; in [12], 71.4%. For the same compound, the growth in test [13] was 80.8%; in test [14], 141%; in [15], 87%; in test [16] it was 68.7%; in test [17] it was 69.5%; in test [18], 101%. In addition, the growth in [19] was 93.1%.
`COc1cccc(C(=O)NNc2nc(Cl)nc(N3CCN(C(c4ccccc4)c4ccccc4)CC3)n2)c1`: the growth was 13.3% in test [1]; 20.3% in [2]; 89.3% in test [3]; 77.4% in [4]; 100% in [5]; 34.3% in test [6]. In addition, the growth in test [7] is 91.2%; in test [8], 76.5%; in test [9], 2.99% (active); in [10] it was 89.1%; in test [11], 79.1%; in [13], 70.9%. Besides, the growth in test [20] is 93.4%; in test [14] it was 97.8%; in [15], 54.6%; in test [16] it was 68.7%; in test [18], -5.32% (active); in test [19] it was 4.48% (active).
With `COc1ccccc1NC(=O)C1CC(c2ccc(F)cc2)=NO1` (configuration not stated), the growth in test [1] is 99.2%; in test [2] it was 103%; in test [3], 87.9%; in test [4] it was 96.8%; in test [5] it was 96.3%; in test [6], 104%. The growth in [7] was 95.3%; in [8], 96%; in test [9], 95.5%; in test [10], 107%; in test [11], 103%; in test [13], 96.3%. Moreover, the growth is 82.9% in test [20]; 105% in [14]; 107% in test [15]; 95.3% in test [16]; 104% in test [18]; 103% in test [19].
Take `O=C1c2ccc3c4c(ccc(c24)C(=O)N1CCCNCc1ccccc1Cl)C(=O)N(CCCNCc1ccccc1Cl)C3=O`: the growth in test [1] is -46% (active); in [2], -42.5% (active); in test [3], -97.9% (active); in [4], -76.9% (active); in test [5] it was -52.8% (active); in test [6], -37.7% (active). Also, the growth in test [7] is -96.6% (active); in [8], -59.5% (active); in test [9], -53.7% (active); in test [10], -92.2% (active); in test [11], -60.6% (active); in [12], -46.7% (active). Further, the growth is -87.1% (active) in [13]; -54.9% (active) in test [14]; -39.3% (active) in [15]; -12.6% (active) in [16]; -15.5% (active) in [18]; -24.4% (active) in test [19].
Turning to `COc1ccc(-c2nc(S(=O)(=O)c3ccccc3)c(S(=O)CC(=O)N3CCC(C)CC3)o2)cc1` (configuration not stated), the growth was -48.5% (active) in test [1]; 11% in [2]; 72% in [3]; 57.6% in test [4]; 66.2% in test [5]; 40.9% in [6]. In addition, the growth in test [7] is 72.8%; in test [8] it was 17.9%; in test [9] it was -4.12% (active); in test [10], 19.2%; in test [11] it was 67.9%; in [13] it was -33.3% (active). Also, the growth in [20] was -65.9% (active); in test [14] it was 33.1%; in [15], -29.8% (active); in test [16], 34.5%; in test [17] it was 83.8%; in test [18], 1.85% (active).
